Compounds without any hit were thinned out: in the full panel of roughly 83,000, 20% have a hit.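 Negative percent growth values reflect cell death: -40 means 40% of the cells present at the start died, and -100 means all died.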 The source made the active and inactive calls. Rule for the calls: active = growth percent below 10; inactive = the rest.
Tests used:
Experiment in all cases: NCI-60 one-dose screen, 48 h (100 = growth as untreated, 0 = no growth, -100 = all killed)
Conditions in all cases: 10 µM unless noted
T-47D breast = system: T-47D breast
BT-549 breast = system: BT-549 breast
MDA-MB-435 melanoma = system: MDA-MB-435 melanoma
SW-620 colon = system: SW-620 colon
MCF7 breast = system: MCF7 breast
HCT-116 colon = system: HCT-116 colon
HCC-2998 colon = system: HCC-2998 colon
KM12 colon = system: KM12 colon

Measured: growth

CCO/C=N/C1=C(C#N)C(c2ccc(F)cc2)c2sc3c(C)cccc3c2O1 (configuration not stated)
active: MDA-MB-435 melanoma -31.2% | HCT-116 colon 6.05% | KM12 colon 8.6%
inactive: T-47D breast 62.1% | BT-549 breast 20% | SW-620 colon 19.6% | MCF7 breast 14.6% | HCC-2998 colon 18.7%

CCO/C=N/C1=C(C#N)C(c2ccc(Cl)cc2)c2sc3c(C)cccc3c2O1 (configuration not stated)
active: MDA-MB-435 melanoma -49.6% | HCC-2998 colon 9.57%
inactive: T-47D breast 33.5% | BT-549 breast 38.8% | SW-620 colon 26.5% | MCF7 breast 14.5% | HCT-116 colon 14.8% | KM12 colon 15.2%

C=C=COc1cccc(/C(N)=N/C(N)=N/c2nc3ccccc3s2)c1
inactive: T-47D breast 63.1% | BT-549 breast 56% | MDA-MB-435 melanoma 77.8% | SW-620 colon 94.9% | MCF7 breast 93.1% | HCT-116 colon 25.1% | HCC-2998 colon 102% | KM12 colon 71.1%

COc1cccc(O)c1/C=C(/C)c1ccc2c(OC)cccc2[o+]1
inactive: T-47D breast 106% | BT-549 breast 95.7% | MDA-MB-435 melanoma 86.7% | SW-620 colon 96.7% | MCF7 breast 93.8% | HCT-116 colon 101% | HCC-2998 colon 110% | KM12 colon 101%

Cc1cccc2c3c(sc12)C(c1ccc(Cl)cc1)c1c(nc(CC(=O)Nc2ccccc2)[nH]c1=O)O3 (configuration not stated)
active: MDA-MB-435 melanoma 9.37%
inactive: T-47D breast 47.9% | BT-549 breast 77.1% | SW-620 colon 40.9% | MCF7 breast 38.1% | HCT-116 colon 37.7% | HCC-2998 colon 85.7% | KM12 colon 37.7%

COc1ccccc1-n1cc(C#N)c(N)c1C(=O)c1ccc(C)cc1
active: MDA-MB-435 melanoma 5.3%
inactive: T-47D breast 82.1% | BT-549 breast 83.9% | SW-620 colon 52.4% | MCF7 breast 51.3% | HCT-116 colon 76.8% | HCC-2998 colon 80.9% | KM12 colon 59.6%

O=C(CN1CCN(c2cc(=O)n(-c3ccccc3)c3ccccc23)CC1)Nc1cccc(C(F)(F)F)c1
inactive: T-47D breast 19.7% | BT-549 breast 66.6% | MDA-MB-435 melanoma 61.4% | SW-620 colon 75% | MCF7 breast 29.1% | HCT-116 colon 42.6% | HCC-2998 colon 84.8% | KM12 colon 65.1%

CC1(C)[C@@H](O)CC[C@]2(C)[C@H]3CC[C@@H]4[C@H]5[C@H](C(=O)/C=C\c6ccccn6)CC[C@]5(O)CC[C@@]4(C)[C@]3(C)CC[C@@H]12
active: HCT-116 colon 2.84%
inactive: T-47D breast 59% | BT-549 breast 36% | MDA-MB-435 melanoma 27.4% | SW-620 colon 18.5% | MCF7 breast 31.8% | HCC-2998 colon 52% | KM12 colon 30.7%

Cn1ccnc1C(=O)/C=C/C=C/c1ccc(C(=O)Nc2ccc(F)cc2)cc1
active: MDA-MB-435 melanoma 4.45% | SW-620 colon -2.98% | HCT-116 colon -36.3%
inactive: T-47D breast 28.2% | BT-549 breast 36.3% | MCF7 breast 13.3% | HCC-2998 colon 66.4% | KM12 colon 17.1%

C#Cc1nc(C(=O)NCCC(=O)Nc2ccc(NC(=O)c3ccc(/C=C/C(=O)c4nccn4C)cc3)cc2)cs1
active: MCF7 breast 8.54% | HCT-116 colon -33.1% | KM12 colon 9.96%
inactive: T-47D breast 49.3% | BT-549 breast 54.3% | MDA-MB-435 melanoma 27% | SW-620 colon 15.7% | HCC-2998 colon 93.5%

O=C(Nc1nc2ccc([N+](=O)[O-])cc2s1)Nc1ccccc1Cl
inactive: BT-549 breast 36.9% | MDA-MB-435 melanoma 19.6% | SW-620 colon 46.1% | MCF7 breast 55.8% | HCT-116 colon 21.4% | HCC-2998 colon 47.6% | KM12 colon 26.4%
active: T-47D breast -0.208%

C[C@@H](Nc1ncnc2ccc(-c3cnc(Cl)c(NS(C)(=O)=O)c3)cc12)c1ccccc1
inactive: MDA-MB-435 melanoma 60.9% | SW-620 colon 67.7% | MCF7 breast 21.3% | HCT-116 colon 61% | HCC-2998 colon 70.6% | KM12 colon 89.3%
active: T-47D breast 9.4%

CCCn1cnc2c(c1=N)C(c1ccc(F)cc1)c1sc3c(CC)cccc3c1O2 (configuration not stated)
inactive: T-47D breast 72.7% | SW-620 colon 17.7% | MCF7 breast 18.1% | HCC-2998 colon 24.2% | KM12 colon 10.7%
active: MDA-MB-435 melanoma -25.2% | HCT-116 colon 7.53%

CNC(=O)c1cc(-n2ccc3cc(NC(=O)Nc4ccc(N5CCOCC5)c(C(F)(F)F)c4)ccc32)ccn1
active: KM12 colon 7.44%
inactive: T-47D breast 47% | MDA-MB-435 melanoma 40.2% | SW-620 colon 62.5% | MCF7 breast 35.3% | HCT-116 colon 20.5% | HCC-2998 colon 87.4%

C=C(C)[C@@H]1CC[C@]2(COC)CC[C@]3(C)[C@H](CC[C@@H]4[C@@]5(C)CCCNC(C)(C)[C@@H]5CC[C@]43C)[C@@H]12
active: SW-620 colon -57.6% | MCF7 breast 7.62% | HCT-116 colon -29.1% | HCC-2998 colon -29.1%
inactive: T-47D breast 54.1% | MDA-MB-435 melanoma 10.4% | KM12 colon 38.1%

O=S(=O)(NCCCNc1nccc(-c2[nH]c(-c3ccccc3)nc2-c2ccc(Cl)c(O)c2)n1)c1cccc2ccccc12
inactive: T-47D breast 21.9% | BT-549 breast 46% | MDA-MB-435 melanoma 16.6% | SW-620 colon 34.1% | MCF7 breast 16.4% | HCT-116 colon 16.3% | HCC-2998 colon 70% | KM12 colon 21.5%

CC1(C)[C@@H](O)CC[C@]2(C)[C@H]3CC[C@@H]4[C@H]5[C@H](C(=O)/C=C\c6ccc([N+](=O)[O-])cc6)CC[C@]5(O)CC[C@@]4(C)[C@]3(C)CC[C@@H]12
inactive: T-47D breast 57.7% | MDA-MB-435 melanoma 36.1% | SW-620 colon 30.2% | MCF7 breast 38.7% | HCC-2998 colon 77.2% | KM12 colon 53.3%
active: HCT-116 colon 4.14%

C[C@@H](Nc1c(C#N)cnc2ccc(-c3cnc(Cl)c(NS(C)(=O)=O)c3)cc12)c1ccccc1
inactive: HCC-2998 colon 16.7% | KM12 colon 15.1%
active: T-47D breast 0.239% | MDA-MB-435 melanoma 8.87% | SW-620 colon 9.39% | MCF7 breast 6.51% | HCT-116 colon 4.05%

COc1cc(-c2nn(C(C)(C)C)cc2-c2ccnc(NCCCNS(=O)(=O)c3ccc(Cl)cc3)n2)ccc1Cl
inactive: T-47D breast 64.2% | MDA-MB-435 melanoma 72.2% | SW-620 colon 91.1% | MCF7 breast 52.2% | HCT-116 colon 39% | HCC-2998 colon 108% | KM12 colon 68.8%

CC(C)(O)c1cncc(-c2ccc3ncnc(NCc4ccccc4)c3c2)c1
inactive: T-47D breast 64.2% | MDA-MB-435 melanoma 92.3% | SW-620 colon 98.9% | MCF7 breast 58.5% | HCT-116 colon 97.8% | HCC-2998 colon 92.8% | KM12 colon 101%

N#Cc1c(-c2cccs2)cc(-c2cnccn2)nc1SCC(=O)c1ccc(F)cc1
inactive: T-47D breast 106% | MDA-MB-435 melanoma 93.3% | SW-620 colon 96.7% | MCF7 breast 85.7% | HCT-116 colon 96.6% | HCC-2998 colon 117% | KM12 colon 99%

CS(=O)(=O)Nc1cc(-c2ccc3ncc(C#N)c(NCc4ccccc4)c3c2)cnc1Cl
active: T-47D breast 0.176% | MDA-MB-435 melanoma -6.33% | SW-620 colon 4.13% | MCF7 breast 6.39% | HCT-116 colon 4.12% | HCC-2998 colon 4.93% | KM12 colon 8.53%

Nc1nc(Nc2ccccc2SSc2ccccc2Nc2nc(N)nc(-c3cccc(Br)c3)n2)nc(-c2cccc(Br)c2)n1
inactive: T-47D breast 62.6% | MDA-MB-435 melanoma 93.9% | SW-620 colon 98.5% | MCF7 breast 69.2% | HCT-116 colon 47.8% | HCC-2998 colon 120% | KM12 colon 23.6%

COc1cc(-c2nn(C(C)(C)C)cc2-c2ccnc(NCCCNS(=O)(=O)c3ccc(F)cc3)n2)ccc1Cl
inactive: T-47D breast 85.1% | MDA-MB-435 melanoma 75% | SW-620 colon 95.9% | MCF7 breast 74.3% | HCT-116 colon 56.1% | HCC-2998 colon 108% | KM12 colon 78.5%

CNC(=O)c1cc(-c2ccc(NC(=S)Nc3cc(C(F)(F)F)cc(C(F)(F)F)c3)cc2)nc2cccnc12
inactive: T-47D breast 85.1% | MDA-MB-435 melanoma 94.9% | SW-620 colon 98.1% | MCF7 breast 59.6% | HCT-116 colon 99% | HCC-2998 colon 122% | KM12 colon 98.6%

O=C(Nc1ccc(N=Cc2c(O)[nH]c3ccccc23)cc1)Nc1nccs1
active: MDA-MB-435 melanoma -52.7%
inactive: T-47D breast 41.2% | SW-620 colon 21.4% | MCF7 breast 22.7% | HCT-116 colon 27% | HCC-2998 colon 73.9% | KM12 colon 59.2%

C=C(C)[C@@H]1CC[C@]2(COP(=O)(OCC)OCC)CC[C@]3(C)[C@H](CC[C@@H]4[C@@]5(C)CCCNC(C)(C)[C@@H]5CC[C@]43C)[C@@H]12
inactive: T-47D breast 59.1% | MDA-MB-435 melanoma 36.5% | SW-620 colon 15.3% | MCF7 breast 13.8% | KM12 colon 55.7%
active: HCT-116 colon -68.8% | HCC-2998 colon -27.4%

CC(=O)Nc1cccc(Nc2nc(N[C@H](C)c3ccccc3)c3ccccc3n2)c1
inactive: T-47D breast 78.8% | MDA-MB-435 melanoma 24.3% | SW-620 colon 61.5% | MCF7 breast 27.8% | HCT-116 colon 31% | HCC-2998 colon 88.7% | KM12 colon 55.9%

COC[C@]12CCC(C)(C)C[C@H]1C1=CC[C@@H]3[C@@]4(C)CCCNC(C)(C)[C@@H]4CC[C@@]3(C)[C@]1(C)CC2
inactive: T-47D breast 28.8%
active: MDA-MB-435 melanoma -76.3% | SW-620 colon -61.6% | MCF7 breast -71% | HCT-116 colon -89.6% | HCC-2998 colon -91.2% | KM12 colon -25.6%

C=CC(=O)N1CC=C(c2cc3c(N[C@H](C)c4ccccc4)ncnc3[nH]2)CC1
inactive: T-47D breast 71.6% | MDA-MB-435 melanoma 95% | SW-620 colon 87% | MCF7 breast 75.5% | HCT-116 colon 86.1% | HCC-2998 colon 89.6% | KM12 colon 98.9%

Source: PubChem BioAssay (NCI)
